Laboratory results from the supplement of paper PMC9694430.

Columns and labels:
Experiment in all cases: thermal shift delta Tm vs DMSO control; higher = stronger stabilization (binding)
Settings in all cases: 12.5 µM; protein concentration 2 µM
LOC_OS01G57100-cb003 = test system: LOC_OS01G57100-cb003
In short: (§1)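 Rice kinase domain constructs were expressed in E. coli, purified, and tested by differential scanning fluorimetry with compound added in DMSO. Each well of a 96-well plate held 19.5 μl of 2 μM kinase in 100 mM potassium phosphate pH 7.5, 150 mM NaCl, 10% glycerol and 5 × SYPRO Orange, and fluorescence was read from 25°C to 95°C at 0.05°C/s. The melting temperature shift is the mean of triplicates, taken against protein with DMSO alone after Boltzmann fitting.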

LOC_OS01G60330-cb001 = test system: LOC_OS01G60330-cb001
In short: as §1

LOC_OS01G60700-cb002 = test system: LOC_OS01G60700-cb002
In short: as §1

LOC_OS01G70970-cb002 = test system: LOC_OS01G70970-cb002
In short: as §1

LOC_OS02G07810-cb001 = test system: LOC_OS02G07810-cb001
In short: as §1

LOC_OS02G08530-cb003 = test system: LOC_OS02G08530-cb003
In short: as §1

LOC_OS02G14120-cb001 = test system: LOC_OS02G14120-cb001
In short: as §1

LOC_OS02G17970-cb001 = test system: LOC_OS02G17970-cb001
In short: as §1

LOC_OS02G45750-cb003 = test system: LOC_OS02G45750-cb003
In short: as §1

LOC_OS02G54510-cb004 = test system: LOC_OS02G54510-cb004
In short: as §1

LOC_OS03G04050-cb001 = test system: LOC_OS03G04050-cb001
In short: as §1

LOC_OS03G12390-cb001 = test system: LOC_OS03G12390-cb001
In short: as §1

LOC_OS03G27990-cb004 = test system: LOC_OS03G27990-cb004
In short: as §1

LOC_OS03G50450-cb001 = test system: LOC_OS03G50450-cb001
In short: as §1

LOC_OS03G50810-cb003 = test system: LOC_OS03G50810-cb003
In short: as §1

LOC_OS04G35114-cb001 = test system: LOC_OS04G35114-cb001
In short: as §1

LOC_OS04G38480-cb003 = test system: T1, LOC_OS04G38480-cb003
T1 sequence (whole entry): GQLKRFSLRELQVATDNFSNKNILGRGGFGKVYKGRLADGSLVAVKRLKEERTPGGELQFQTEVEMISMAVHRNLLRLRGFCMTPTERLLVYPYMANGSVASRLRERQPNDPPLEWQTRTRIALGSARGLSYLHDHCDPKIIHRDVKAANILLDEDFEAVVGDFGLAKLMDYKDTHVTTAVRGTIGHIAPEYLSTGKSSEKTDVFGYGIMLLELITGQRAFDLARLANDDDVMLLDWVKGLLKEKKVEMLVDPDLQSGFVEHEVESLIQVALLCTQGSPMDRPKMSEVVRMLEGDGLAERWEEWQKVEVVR
In short: as §1

LOC_OS04G41100-cb001 = test system: T2, LOC_OS04G41100-cb001
T2 sequence (whole entry): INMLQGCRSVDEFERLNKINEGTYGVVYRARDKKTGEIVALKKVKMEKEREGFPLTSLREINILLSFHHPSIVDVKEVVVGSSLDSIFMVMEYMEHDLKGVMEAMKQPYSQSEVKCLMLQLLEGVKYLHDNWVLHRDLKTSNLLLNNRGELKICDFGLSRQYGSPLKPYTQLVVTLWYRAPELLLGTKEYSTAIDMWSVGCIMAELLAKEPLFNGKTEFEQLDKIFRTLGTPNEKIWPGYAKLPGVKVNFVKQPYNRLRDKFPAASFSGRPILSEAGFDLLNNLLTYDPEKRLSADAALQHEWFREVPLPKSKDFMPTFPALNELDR
In short: as §1

LOC_OS01G63280-cb003 = test system: LOC_OS01G63280-cb003
In short: as §1

LOC_OS01G67340-cb003 = test system: LOC_OS01G67340-cb003
In short: as §1

SMILES | thermal shift delta Tm (LOC_OS01G57100-cb003) | thermal shift delta Tm (LOC_OS01G60330-cb001) | thermal shift delta Tm (LOC_OS01G60700-cb002) | thermal shift delta Tm (LOC_OS01G70970-cb002) | thermal shift delta Tm (LOC_OS02G07810-cb001) | thermal shift delta Tm (LOC_OS02G08530-cb003) | thermal shift delta Tm (LOC_OS02G14120-cb001) | thermal shift delta Tm (LOC_OS02G17970-cb001) | thermal shift delta Tm (LOC_OS02G45750-cb003) | thermal shift delta Tm (LOC_OS02G54510-cb004) | thermal shift delta Tm (LOC_OS03G04050-cb001) | thermal shift delta Tm (LOC_OS03G12390-cb001) | thermal shift delta Tm (LOC_OS03G27990-cb004) | thermal shift delta Tm (LOC_OS03G50450-cb001) | thermal shift delta Tm (LOC_OS03G50810-cb003) | thermal shift delta Tm (LOC_OS04G35114-cb001) | thermal shift delta Tm (LOC_OS04G38480-cb003) | thermal shift delta Tm (LOC_OS04G41100-cb001) | thermal shift delta Tm (LOC_OS01G63280-cb003) | thermal shift delta Tm (LOC_OS01G67340-cb003)
Cc1cc(O)c2c(c1)C(=O)c1cccc(O)c1C2=O [Chrysophanic Acid] | 5.05 °C | 0.02 °C | 0.52 °C | -3.4 °C | 0.6 °C | -0.63 °C | -2.71 °C | 1.94 °C | 0.14 °C | -1.28 °C | -0.08 °C | -1.54 °C | 0.02 °C | 0.03 °C | -0.82 °C | 0.09 °C | -1.19 °C | 0.06 °C | – | –
COC(=O)c1ccc2c(c1)NC(=O)/C2=C(\Nc1ccc(N(C)C(=O)CN2CCN(C)CC2)cc1)c1ccccc1 [Nintedanib (BIBF 1120)] | 0.08 °C | 1.75 °C | 0.96 °C | 2.57 °C | 0.27 °C | 3.05 °C | 0.3 °C | -0.36 °C | 2.59 °C | 0.74 °C | 0.2 °C | 2.83 °C | 1.25 °C | 0.03 °C | 2.2 °C | 6.69 °C | 0.23 °C | 0.7 °C | -0.1 °C | 0.48 °C
Cc1ccc2nc(NCCN)c3ncc(C)n3c2c1 | 0.95 °C | 0.28 °C | 0.64 °C | 0.33 °C | 0.4 °C | 0.92 °C | 0.86 °C | 0.51 °C | 1.07 °C | 0.24 °C | 0.59 °C | -0.09 °C | 0.55 °C | 0.62 °C | 0.58 °C | 0.91 °C | 0.69 °C | 1.54 °C | 0.27 °C | 0.55 °C
CC(=O)O/N=C1/C(c2c(O)[nH]c3cc(Br)ccc23)=Nc2ccccc21 [BIO-acetoxime] | -10.7 °C | 0.36 °C | -0.6 °C | -1.11 °C | – | 2.87 °C | -2.97 °C | – | 9.18 °C | 2.31 °C | 1.28 °C | -0.22 °C | 0.36 °C | -0.71 °C | 5.4 °C | 5.86 °C | -0.03 °C | 0.88 °C | 0.15 °C | -1.03 °C
